Measured values published in PubChem BioAssay AID493165 (National Center for Advancing Translational Sciences (NCATS), 2011).
Active and inactive are the calls of the source. The call rests on the fitted dose curve; in most records, active means well fitted curve in the direction sought with a large enough effect; inactive means no such curve, though single readings can be large or run the other way.

Experiment: Retest of LOPAC molecules that induce DNA re-replication in SW480 adenocarcinoma cells.
Conditions: Hoechst DNA content imaging, 48 h; series mostly up to 45.1 µM; activity, positive = re-replication: at the top concentration
From the text: NIH Molecular Libraries Probe Production Network [MLPCN] NIH Chemical Genomics Center [NCGC] MLPCN Grant: Fast Track K99 CA136555 Assay Provider: Melvin DePamphilis, NICHD, NIH Assay Overview Eukaryotic cells normally restrict genome duplication to once per cell division. When this process is aberrant, DNA re-replication occurs when cells reinitiate DNA replication before the first round of replication is complete. DNA re-replication induces the DNA damage response, arrests cell proliferation, and triggers apoptosis. The cell cycle components cyclin A, Cdt-1, Cdc6 and geminin are critical regulators of this process and their misregulation results in DNA re-replication in normal and cancer cells. To identify compounds that induce re-replication in normal cells, an image-based assay was used to measure DNA content of nuclei, as detected by the fluorescent DNA binding dye, Hoechst. Cell nuclei were imaged by a fluorescence scanning plate imager and compounds that induce DNA re-replication were identified by the increase of nuclei with elevated fluorescence intensity.
Assay Protocol Summary For screening, 250 cells in 5 uL/well were dispensed into black clear 1536-well plates (Aurora) using a solenoid-based dispenser. Following transfer of 23 nL compound or DMSO vehicle by a pin tool, the plates were incubated 48 hr at 37 C and 5% CO2. After addition of 1 uL/well Hoescht stain, the plates were incubated 40 min at 37 C, 5% CO2 and total intensity of fluorescent objects (nuclei) were enumerated by an Acumen Explorer Ex3 (TTP LabTech) fluorescence scanning plate imager (405 nm excitation, 500-530 nm emission). Keywords: NIH Roadmap, MLPCN, MLI, MLSMR, qHTS, NCGC, DNA replication, cancer

| Structure (SMILES) | activity, positive = re-replication | Potency |
| --- | --- | --- |
| CC(C)NP(=O)(NC(C)C)OP(=O)(NC(C)C)NC(C)C | 1.4% (inactive) |  |
| COc1cc2c(c(OC)c1OC)-c1ccc(OC)c(=O)cc1[C@@H](NC(C)=O)CC2 |  | 33.7 nM (active) |
| C=C(C)[C@H]1Cc2c(ccc3c2O[C@@H]2COc4cc(OC)c(OC)cc4[C@@H]2C3=O)O1 |  | 1070 nM (active) |
